Among the data in PubChem BioAssay AID1456 (Vanderbilt High Throughput Screening Facility, 2008) are B-score of Tl+ flux slope (higher = more flux/activation; lower = inhibition) values, retold here.

Screen size: about 190,000 compounds; about 4,100 (2.2%) were called active. Shown is part of a subset that was picked to be rich in actives. A number with no mark means an inactive call.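 How the source made its calls: active means thallium flux slope and its plate-corrected score both differing from the plate sample mean at a set confidence after two filtering rounds, in either direction; inactive means the rest.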

The target in this experiment is Solute carrier family 12 member 5 (Homo sapiens) (UniProt Q9H2X9). As to the kind of experiment: KCC2 cotransporter modulators, thallium flux, primary screen, cell-based, HEK293 KCC2, FluoZin-2 fluorescence, MLSMR (AID 1456).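 On B-score of Tl+ flux slope (higher = more flux/activation; lower = inhibition): slope of fluorescence scaled to starting intensity during 10 to 20 s after thallium.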 The conditions noted are these: KCC2 cells, thallium flux FluoZin-2 fluorescence; at 10 µM.
Chain of Solute carrier family 12 member 5 (Homo sapiens) (Q9H2X9 whole entry, looked up): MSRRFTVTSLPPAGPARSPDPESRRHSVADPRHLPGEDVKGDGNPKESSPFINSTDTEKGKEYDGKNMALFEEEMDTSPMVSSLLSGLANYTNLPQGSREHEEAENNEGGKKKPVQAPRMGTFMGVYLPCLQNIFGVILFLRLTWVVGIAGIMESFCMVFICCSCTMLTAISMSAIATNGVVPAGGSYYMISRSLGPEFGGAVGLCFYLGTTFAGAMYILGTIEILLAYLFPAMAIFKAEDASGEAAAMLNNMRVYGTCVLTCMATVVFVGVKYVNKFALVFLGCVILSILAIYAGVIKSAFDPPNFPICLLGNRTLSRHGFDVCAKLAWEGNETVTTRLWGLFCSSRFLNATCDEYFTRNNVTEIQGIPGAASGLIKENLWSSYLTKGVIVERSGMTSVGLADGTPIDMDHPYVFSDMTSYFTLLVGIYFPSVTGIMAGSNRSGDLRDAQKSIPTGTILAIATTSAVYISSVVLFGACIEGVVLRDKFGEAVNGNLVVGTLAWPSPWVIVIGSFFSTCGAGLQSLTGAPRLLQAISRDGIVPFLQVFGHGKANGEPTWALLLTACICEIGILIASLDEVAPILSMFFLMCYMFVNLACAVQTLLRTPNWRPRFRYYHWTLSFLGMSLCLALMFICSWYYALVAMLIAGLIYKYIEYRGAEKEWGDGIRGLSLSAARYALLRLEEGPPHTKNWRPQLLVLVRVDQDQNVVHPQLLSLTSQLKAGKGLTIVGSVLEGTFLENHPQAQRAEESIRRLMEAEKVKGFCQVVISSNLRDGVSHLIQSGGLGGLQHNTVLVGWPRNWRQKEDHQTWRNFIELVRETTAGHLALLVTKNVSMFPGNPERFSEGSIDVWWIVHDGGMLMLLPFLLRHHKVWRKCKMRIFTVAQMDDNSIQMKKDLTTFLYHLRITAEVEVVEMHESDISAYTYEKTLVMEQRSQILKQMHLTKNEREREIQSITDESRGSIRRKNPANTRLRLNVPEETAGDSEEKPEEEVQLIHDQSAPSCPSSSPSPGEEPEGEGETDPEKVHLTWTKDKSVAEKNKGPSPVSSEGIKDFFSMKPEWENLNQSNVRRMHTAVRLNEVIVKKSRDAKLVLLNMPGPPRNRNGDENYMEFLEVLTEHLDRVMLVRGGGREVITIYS
As for `CCn1c(=O)cc(O)c2ccccc21`, the B-score of Tl+ flux slope (higher = more flux/activation; lower = inhibition) is 0.265. As for `O=C(c1cc(COc2c(F)cccc2F)on1)N1CCSCC1`, the figure is -0.926; as for `Cc1ccc(N2C(=O)CN=C2Nc2nc(C)cc(C)n2)cc1`, 0.73; as for `CNC(=S)NNC(=O)c1ccc(N(C)C)cc1`, 0.736. With `Nc1nnnn1/N=C/c1cc([N+](=O)[O-])ccc1O`, the B-score of Tl+ flux slope (higher = more flux/activation; lower = inhibition) was -0.19. For `Oc1ccc2ccccc2c1N=Nc1nccs1`, the B-score of Tl+ flux slope (higher = more flux/activation; lower = inhibition) is 111 (active). `Cc1c(C)c(C)c2[nH]c(=S)[nH]c2c1C`: the B-score of Tl+ flux slope (higher = more flux/activation; lower = inhibition) was 0.63.

As for `COc1ccc(C(=O)N/N=C2\CCS(=O)(=O)c3ccc(F)cc32)cc1OC`, the B-score of Tl+ flux slope (higher = more flux/activation; lower = inhibition) was 0.15. As for `COc1ccccc1NC(=S)NC(=O)C(C)C`, the figure is 1.52.

Take `CC(C)n1c(O)c(N=Nc2ccccn2)c2ccccc21`: the B-score of Tl+ flux slope (higher = more flux/activation; lower = inhibition) is 5.67 (active). As for `O=C(C1=C(O)C(=O)N(CCOCCO)C1c1ccccn1)c1cccs1` (stereo not drawn), the figure is 0.0733. For `CCOC(=O)C(=O)C1C(=O)Nc2ccccc21` (stereo not drawn), the B-score of Tl+ flux slope (higher = more flux/activation; lower = inhibition) entry was “inactive”. With `Cc1onc(-c2ccccc2)c1C(=O)N1CCOCC1`, the B-score of Tl+ flux slope (higher = more flux/activation; lower = inhibition) is 0.00257. As for `Cc1cccc(NS(=O)(=O)c2ccc(C)c(C(N)=O)c2)c1`, the B-score of Tl+ flux slope (higher = more flux/activation; lower = inhibition) is 4.67 (active). As for `O=C(Nc1cc(C(F)(F)F)ccc1Cl)C(=O)N1CCCCC1`, the figure is 0.245; as for `Cc1cc(=O)[nH]c(SCC(=O)Nc2ccc(Br)cc2)n1`, 1.17; as for `COc1ccc(OCC(=O)N2CCN(C(=O)COc3ccccc3)CC2)cc1`, -0.137. As for `Nc1cccc(S(=O)(=O)Nc2ccc(SC(F)F)cc2)c1`, the figure is -0.199; as for `COc1ccc(-c2onc(C)c2-c2ccc3c(c2)OCCO3)c(O)c1`, 0.0687; as for `CC(C)CCN1NC2(CCC(C)CC2)NC1=S` (stereo not drawn), 1.32. As for `Cn1nccc1NS(=O)(=O)c1ccc(F)cc1`, the figure is 0.158. Consider `CC(=O)Nc1cccc(C(=O)Nc2nc(C)cs2)c1`, for which the B-score of Tl+ flux slope (higher = more flux/activation; lower = inhibition) is -0.0712. As for `C/C(=N/NC(=O)CN1CCN(S(=O)(=O)c2ccc(Br)cc2)CC1)c1ccncc1`, the figure is 0.498. As for `CCCCn1c(SCC(=O)NCC2CCCO2)nc2ccc(N3CCOCC3)cc2c1=O` (stereo not drawn), the figure is 7.18 (active); as for `NS(=O)(=O)c1ccc(CNC(=O)c2cnccn2)cc1`, 1.11; as for `COc1ccc(CCNC(=O)c2ccco2)cc1`, 0.796.

For the compound `Cn1cnc([N+](=O)[O-])c1Sc1n[nH]c(N)n1`, the B-score of Tl+ flux slope (higher = more flux/activation; lower = inhibition) is 0.197. As for `CCOc1ccc(NC(=O)C2CCCN(C(=O)Nc3ccccc3)C2)cc1` (stereo not drawn), the figure is -0.0798; as for `C/C(CC(C)C)=N\Oc1nc(C)cc(C)n1`, -1.12; as for `N#Cc1c(-c2ccc(Cl)cc2)c2c([nH]c1=S)CCCC2`, 13.8 (active). As for `O=C(NC(=S)Nc1cccc2c(O)cccc12)c1cccc(Br)c1`, the figure is 1.46. As for `Cc1ccc(N=Cc2c(O)cc(C)oc2=O)c(C)c1`, the figure is 1.91.

Take `O=C(c1ccncc1)N1CCN(c2ccc3ccccc3n2)CC1`: the B-score of Tl+ flux slope (higher = more flux/activation; lower = inhibition) is -0.588. As for `O=c1c(-c2ccc(Cl)cc2)[n+]([O-])c2ccccc2n1OCc1nc2ccccc2[nH]1`, the figure is 2.99; as for `O=C1NC(c2cccc(Cl)c2)Nc2ccccc21` (stereo not drawn), 0.445. As for `C=CCNC(=O)COC(=O)CNC(=O)c1cc(Cl)cc([N+](=O)[O-])c1`, the figure is 0.057; as for `Cc1ccc(NS(=O)(=O)c2ccc(N/N=C/c3ccccc3OCC(=O)O)c([N+](=O)[O-])c2)c(C)c1`, -0.087; as for `C=CCNC(=S)NNC(=O)COc1c(Cl)cc(Cl)cc1Cl`, 7.57 (active). As for `O=C(Nc1ccccc1)c1cc2ccccc2[nH]1`, the figure is -1.8. As to `Cc1cccc(N2CCN(Cc3nc(C4CC4)no3)CC2)n1`, the B-score of Tl+ flux slope (higher = more flux/activation; lower = inhibition) was -0.346. As for `S=c1[nH]nc(NCCc2ccccc2)s1`, the figure is -1.55; as for `NS(=O)(=O)c1ccc(NC(=S)NC(=O)c2cccnc2)cc1`, 1.98 (active). For `CCCc1ccc(OCC(=O)NNC(=S)NC(=O)c2ccco2)cc1`, the B-score of Tl+ flux slope (higher = more flux/activation; lower = inhibition) is 28.4 (active).

For `CCCCC(CC)CNC(=O)C(=O)C1C(=O)Nc2ccccc21` (stereo not drawn), the B-score of Tl+ flux slope (higher = more flux/activation; lower = inhibition) was 8.5 (active). Regarding `CCN1CCN(C(=O)CCN2C(=O)c3ccccc3C2=O)CC1`, the B-score of Tl+ flux slope (higher = more flux/activation; lower = inhibition) was 0.322.

For the compound `C(=N/Nc1cc(N2CCOCC2)nc(N2CCOCC2)n1)/c1ccccc1`, the B-score of Tl+ flux slope (higher = more flux/activation; lower = inhibition) is -0.154. As for `Cc1cccc(-n2c(=O)c3c(C)c(C)sc3n(CC(N)=O)c2=O)c1`, the figure is 0.771.

With `COc1ccc(S(=O)(=O)Nc2ccc(O)c(Sc3nc4ccccc4s3)c2)cc1`, the B-score of Tl+ flux slope (higher = more flux/activation; lower = inhibition) is -1.09. As for `O=C(CCSc1ccccc1)N1CCN(c2ccccc2F)CC1`, the figure is -1.46; as for `O=C(Nc1ccc2ccccc2c1)/C(=C/c1cccc(Br)c1)NC(=O)c1ccco1`, -1.51; as for `COC(=O)C1=C(N)Oc2cc(C)[nH]c(=O)c2C1c1ccc(Cl)cc1` (stereo not drawn), -2.12. As for `COc1ccc(Cl)cc1C(=O)NNC(=O)c1nc2nc(C)cc(C)n2n1`, the figure is -1.53. As for `O=C(Nc1cccc(S(=O)(=O)NC2=NCCC2)c1)C1CCCCC1`, the B-score of Tl+ flux slope (higher = more flux/activation; lower = inhibition) is 0.665. As for `COc1cccc(N2C(=O)CC(N3CCc4ccccc4C3)C2=O)c1` (stereo not drawn), the figure is 0.0221; as for `Cc1cccc(NC(=O)CSc2nnc(CCNC(=O)OC(C)(C)C)o2)c1C`, -0.155. As for `Cc1ccc(Cl)cc1-c1ccc(/C=N/n2cnnc2)o1`, the figure is 0.473; as for `CC(=O)Oc1ccccc1C(=O)Nc1ncc([N+](=O)[O-])s1`, -3 (active). As for `O=C(CSc1nnc(SCc2ccc(F)cc2)s1)Nc1ccc(C(=O)O)cc1`, the figure is -2.12; as for `c1ccc(-c2nnc(SCc3nc4ccccc4[nH]3)o2)cc1`, -1.33.

On to `CC(=O)OCCOCn1cnn2c(=O)c(Br)c(C)nc12`, for which the B-score of Tl+ flux slope (higher = more flux/activation; lower = inhibition) was 0.438. As for `CC(=O)NNc1cc(=O)c2c(=O)n(C)c(=O)n(C)c2[nH]1`, the figure is 6.19 (active). As for `CC(C)CC(=O)NC(=S)NNC(=O)c1cccc([N+](=O)[O-])c1`, the figure is 0.86; as for `S=C(NCc1cccnc1)Nc1ccc(Cl)cc1Cl`, 0.543. Take `O=S(=O)(c1ccc(Cl)cc1)N1CCCN(c2ccc(C(F)(F)F)cn2)CC1`: the B-score of Tl+ flux slope (higher = more flux/activation; lower = inhibition) is -0.0306.

In the case of `CCN(CC)c1ccc(NC(=O)C2CCC(CNc3c(N4CCCC4)c(=O)c3=O)CC2)c(C)c1` (stereo not drawn), the B-score of Tl+ flux slope (higher = more flux/activation; lower = inhibition) was 1.27. For `O=C(NC(=S)N1CCN(Cc2ccccc2)CC1)c1ccccc1`, the B-score of Tl+ flux slope (higher = more flux/activation; lower = inhibition) is 26.6 (active). As for `CC(=O)Nc1cccc(NC(=O)c2c(-c3ccccc3)noc2C)c1`, the B-score of Tl+ flux slope (higher = more flux/activation; lower = inhibition) is -0.00829. As for `COc1ccc(-c2nc(CS(=O)CC(=O)NCc3ccccn3)c(C)o2)cc1` (stereo not drawn), the figure is 1.46; as for `O=C1CCCCC1C(=O)c1ccccc1` (stereo not drawn), 0.304. As for `CC(C)(C)c1ccc(CCC2OCC(CN3CCOCC3)O2)cc1` (stereo not drawn), the figure is 0.742. As for `Cc1oc(C(N)=O)cc1COc1ccc(C(N)=O)cc1`, the figure is 2.17 (active). With `COc1ccc(NC(=O)C(C)SCc2ccccc2)cc1` (stereo not drawn), the B-score of Tl+ flux slope (higher = more flux/activation; lower = inhibition) was -0.536. As for `CCN(CC)CCn1cnc2c1c(=O)n(CCOC(=O)c1cc(OC)c(OC)c(OC)c1)c(=O)n2C`, the figure is -0.175; as for `Cc1ccc2c(c1)c1ncn(Cc3ccc(F)cc3)c(=O)c1n2C`, -2.08. As for `Nc1ccc(N=Nc2ccccc2Cl)c(N)n1`, the figure is -0.811; as for `COc1cc(CN2CCN(Cc3ccc(C)cc3)CC2)c([N+](=O)[O-])cc1OC`, -0.767; as for `CC(=O)c1sc(NC(=O)CCCOc2ccccc2C)nc1C`, 0.355. `CC(C)c1ccc2c(c1)c(SC(C)(C)C)c(CC(C)(C)C(=O)O)n2Cc1ccc(Cl)cc1`: the B-score of Tl+ flux slope (higher = more flux/activation; lower = inhibition) was 6.52 (active). As for `Cc1ccc(NC(=O)Nc2cc(-c3ccccc3)nn2C)cc1Cl`, the figure is 0.308; as for `CC(C)OP(=O)(OC(C)C)C(Nc1ccccc1)c1cccc([N+](=O)[O-])c1` (stereo not drawn), -1.5. As for `COc1ccc(-c2csc(NC3OC(=O)c4ccccc43)n2)cc1` (stereo not drawn), the figure is 0.605; as for `O=C(CSc1ccc(-c2ccco2)nn1)NCc1ccc2c(c1)OCO2`, -0.85; as for `CC1CN(c2nc(Nc3ccccc3)nc(N)c2[N+](=O)[O-])CC(C)O1` (stereo not drawn), -0.457. As for `O=C(CNCc1cccs1)Nc1cc(S(=O)(=O)N2CCCC2)ccc1Cl`, the figure is -3.68 (active).

As for `COc1ccc(Cl)cc1C(=O)NNC(=S)NC1CCCC1`, the B-score of Tl+ flux slope (higher = more flux/activation; lower = inhibition) was 0.52. As for `Cc1cc(NC(=O)CN2CCCC(C)C2)n(-c2nc3ccccc3s2)n1` (stereo not drawn), the figure is 0.312; as for `CC1C(=O)NC(=O)C1c1ccccc1` (stereo not drawn), 0.0909; as for `CCC1(C)Cc2c(sc3nc4n(c(=O)c23)CCCS4)CO1` (stereo not drawn), -0.0542.

For the compound `COc1ccc(C)cc1S(=O)(=O)Nc1cccc(Cl)c1Cl`, the B-score of Tl+ flux slope (higher = more flux/activation; lower = inhibition) is 2.43 (active).

Turning to `COC(=O)c1sccc1NC(=O)c1csc2c1CCCC2`, the B-score of Tl+ flux slope (higher = more flux/activation; lower = inhibition) was -0.108. As for `COc1ccc(OCc2n[nH]c(=S)n2N)cc1`, the figure is 0.178; as for `O=S(=O)(NCc1ccco1)c1cnc(Cl)c(Cl)c1`, -2.3. As to `O=C(NCc1ccccc1)c1ccc(S(=O)(=O)Nc2cccc(C(F)(F)F)c2)cc1`, the B-score of Tl+ flux slope (higher = more flux/activation; lower = inhibition) was -1.11. As for `O=C(/C=C/c1c(Cl)cccc1Cl)NCc1ccccc1`, the figure is 0.452; as for `O=C(NNc1ccccc1Cl)C(O)(c1cccc(C(F)(F)F)c1)c1cccc(C(F)(F)F)c1`, 14.9 (active). As for `C=CCC1(C#N)C(=S)NC(C)=C(C(=O)OCC)C1c1ccccc1` (stereo not drawn), the figure is -0.00243; as for `O=C(NNS(=O)(=O)c1ccccc1)c1cnn(-c2ccc(Cl)cc2)c1C(F)(F)F`, 0.887.

On to `CC(C)C1Nc2c(C(=O)O)cccc2C(Nc2ccccc2C(=O)O)C1(C)C` (stereo not drawn), for which the B-score of Tl+ flux slope (higher = more flux/activation; lower = inhibition) is -7.13 (active).
